Assay outcomes from PubChem.
HT1080NT lethal – qHTS for induction of synthetic lethality in tumor cells producing 2HG: qHTS for the HT-1080-NT fibrosarcoma cell line; HT-1080-NT fibrosarcoma viability, CellTiter-Glo ATP luminescence, 48 h; Potency, µM (doses to about 46.1 µM), hits mostly cytotoxic; hit rate 1.6% among 360,000; AID 686970, 2013;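 note: NT is the 2HG producing partner of a matched IDH1 knockdown line; nearly all actives have a fitted effect of over 55% in size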
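Viability of the 2HG-overproducing fibrosarcoma line after 48 hours of compound exposure at 37 degrees C was determined by luminescence with CellTiter-Glo, and concentration-effect curves were then fitted and categorized.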
IL-1B inflam inh – qHTS for Inhibitors of Inflammasome Signaling: IL-1-beta AlphaLISA Primary Screen; hit rate 4.7% among 360,000; activity change, % at 57.5 µM; THP-1 LPS/ATP IL-1B secretion, AlphaLISA, 16 h; active compounds read low; AID 743279, 2014; in the data active = activity change below about -50%; inconclusive = mostly about -30% to -49%
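THP-1 cells pretreated 1 hr with compounds (up to 57.5 uM final), then stimulated with LPS (250 ng/mL final) plus ATP (1.25 mM final); secreted IL-1B measured by AlphaLISA after 16 hr, decreased signal indicating inhibition.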
TDP1 cell noCPT – qHTS for Inhibitors of human tyrosyl-DNA phosphodiesterase 1 (TDP1): qHTS in cells in absence of CPT; DT40 Tdp1-/- hTDP1 cells, no CPT, ATP luminescence, 48 h; Potency, µM (doses to about 46.2 µM), most hits filed as inhibitors; hit rate 15% among 420,000; note: nearly all actives have a fitted effect of over 55% in size
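Compound effects on proliferation are scored in DT40 Tdp1-/-;hTDP1 cells in the absence of CPT. ATP levels (CellTiter-Glo luminescence) are recorded after a ≥48 hr, 37 °C incubation.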
TDP1 cell CPT – qHTS for Inhibitors of human tyrosyl-DNA phosphodiesterase 1 (TDP1): qHTS in cells in presence of CPT; chicken DT40 Tdp1-/-;hTDP1 cells + 20 nM CPT, ATP luminescence, 48 h; Potency, µM (titrated, usually from 46.2 µM), actives largely listed as inhibitors; hit rate 12% among 420,000; AID 686979, 2013; note: nearly all actives have a fitted effect of over 55% in size
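Chicken DT40 Tdp1-/- cells stably complemented with human TDP1 were seeded at 400 cells/well in medium containing 20 nM camptothecin, exposed to pin-transferred compounds, and grown at 37 °C for at least 48 hr. Viability was read as ATP luminescence.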
HT1080 IDH1KD tx – qHTS for induction of synthetic lethality in tumor cells producing 2HG: qHTS for the HT-1080-IDH1KD cell line; Potency, µM (titrated, usually from 46.1 µM), actives largely listed as cytotoxic; AID 686971, 2013; HT-1080 IDH1 knockdown viability, ATP luminescence, 48 h; hit rate 2% among 360,000
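Cytotoxicity counter-line: IDH1KD HT-1080, 48 h, CellTiter-Glo. Curves classed by r2, magnitude and activity.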
uPA surface inh – qHTS for Inhibitors of Cell Surface uPA Generation; cell surface uPA generation assay, qHTS; Potency, µM (series often up to 38.3 µM), actives largely listed as inhibitors; hit rate 0.31% among 330,000; AID 540303, 2011; active = well fitted inhibition curve with a large enough effect; inconclusive = small, poorly fitted or top-dose-only effect; inactive = no such curve, though single readings can be large or run the other way; tested in mouse RAW 264.7 cells; note: nearly all actives have a fitted effect of over 55% in size
A number is an active result. A selection: hits, their analogues and other compounds. The true share with any hit is near 19%. Unless noted, calls come from the whole dose curve; as a rule, active = well fitted curve in the direction sought with a large enough effect; inconclusive = small, poorly fitted or top-dose-only effect, or another doubt; inactive = no such curve, though single readings can be large; an effect the other way counts as inactive or inconclusive.

How did Cc1ccc(N2C(N)=C(C#N)C(c3ccsc3)C3=C2CC(C)(C)CC3=O)cc1 (configuration not stated) do in these assays?
HT1080NT lethal: inactive; IL-1B inflam inh: -55; TDP1 cell noCPT: inconclusive; TDP1 cell CPT: inconclusive; HT1080 IDH1KD tx: inactive; uPA surface inh: inactive

How did Cc1cccc(C(=O)NCC(=O)OC(C)C(=O)Nc2ccc(Cl)cn2)c1 (configuration not stated) do in these assays?
HT1080NT lethal: inactive; IL-1B inflam inh: inactive; TDP1 cell noCPT: inactive; TDP1 cell CPT: inconclusive; HT1080 IDH1KD tx: inactive; uPA surface inh: inactive

What do the screens show for `O=C(OCC(=O)N1CCOCC1)c1cc(F)c(F)cc1Cl`?
HT1080NT lethal: inactive; IL-1B inflam inh: inactive; TDP1 cell noCPT: inactive; TDP1 cell CPT: inactive; HT1080 IDH1KD tx: inactive; uPA surface inh: inactive

What do the screens show for `Cn1nc(-c2ccccc2F)c2cc(C(=O)N3CCN(c4ccc(F)cc4)CC3)sc21`?
TDP1 cell noCPT: 16µM; TDP1 cell CPT: inconclusive

How did COC(=O)c1ccc(NC(=O)CCS(=O)(=O)c2ccc3c(c2)NC(=O)C(C)S3)cc1 (configuration not stated) do in these assays?
HT1080NT lethal: inactive; IL-1B inflam inh: inactive; TDP1 cell noCPT: inconclusive; TDP1 cell CPT: inconclusive; HT1080 IDH1KD tx: inactive; uPA surface inh: inactive

Results for N#Cc1ccc(-c2c(-c3ccccc3)ncc3cc(F)ccc23)cc1 ?
HT1080NT lethal: inactive; IL-1B inflam inh: inactive; TDP1 cell noCPT: 16µM; TDP1 cell CPT: 10µM; HT1080 IDH1KD tx: inactive; uPA surface inh: inactive

What do the screens show for `CN(Cc1ccc(F)cc1)S(=O)(=O)c1nnc(NC(=O)c2ccccc2)s1`?
IL-1B inflam inh: inactive; TDP1 cell noCPT: inconclusive; TDP1 cell CPT: inactive; uPA surface inh: inactive

Results for Cc1cc(C)c2c(CN3CCN(C/C=C/c4ccccc4)CC3)cc(=O)oc2c1 ?
HT1080NT lethal: inconclusive; IL-1B inflam inh: inconclusive; TDP1 cell noCPT: inconclusive; TDP1 cell CPT: 29µM; HT1080 IDH1KD tx: inconclusive; uPA surface inh: inactive

What do the screens show for `CCOc1cc(/C=C2\SC(=N)N(c3nonc3N)C2=O)ccc1OCC(N)=O`?
HT1080NT lethal: inactive; IL-1B inflam inh: inactive; TDP1 cell noCPT: inconclusive; TDP1 cell CPT: inconclusive; HT1080 IDH1KD tx: inactive; uPA surface inh: inactive

What do the screens show for `O=C(NC1CCCC1)C(c1ccsc1)N(Cc1ccccc1)C(=O)Cc1cccs1` (configuration not stated)?
HT1080NT lethal: inactive; IL-1B inflam inh: inactive; TDP1 cell noCPT: 13µM; TDP1 cell CPT: 18µM; HT1080 IDH1KD tx: inactive; uPA surface inh: inactive

How did Cc1ccc(Cl)cc1N1CCN(CC(=O)Nc2ccc(CN3CCCCC3)cc2)CC1 do in these assays?
HT1080NT lethal: 21µM; IL-1B inflam inh: inactive; TDP1 cell noCPT: inconclusive; TDP1 cell CPT: inconclusive; HT1080 IDH1KD tx: 23µM; uPA surface inh: inactive

How did CS(=O)(=O)c1nc(-c2ccc(Br)cc2)n[nH]1 do in these assays?
HT1080NT lethal: inactive; IL-1B inflam inh: inactive; TDP1 cell noCPT: inactive; TDP1 cell CPT: inactive; HT1080 IDH1KD tx: inactive; uPA surface inh: inactive

What do the screens show for `CC1(C(=O)Nc2ncc(Cc3ccc(Br)cc3)s2)Cc2ccccc2C(=O)O1` (configuration not stated)?
TDP1 cell noCPT: 23.1µM; TDP1 cell CPT: 23.1µM

What do the screens show for `CC(C)OC(=O)NCCOC(=O)Nc1ccc(Cl)cc1`?
HT1080NT lethal: inactive; IL-1B inflam inh: inactive; TDP1 cell noCPT: 15µM; TDP1 cell CPT: 21µM; HT1080 IDH1KD tx: inactive; uPA surface inh: inactive

Results for CCCOc1ccc(-c2nn(-c3ccccc3)cc2/C=C2\SC(N)=NC2=O)cc1C ?
HT1080NT lethal: inactive; IL-1B inflam inh: inactive; TDP1 cell noCPT: inconclusive; TDP1 cell CPT: 16µM; HT1080 IDH1KD tx: inactive; uPA surface inh: inactive

What do the screens show for `CCc1noc(C)c1C(=O)N1CCN(S(=O)(=O)c2c(C)c(C)cc(C)c2C)CC1`?
HT1080NT lethal: inactive; IL-1B inflam inh: inactive; TDP1 cell noCPT: inconclusive; TDP1 cell CPT: inactive; HT1080 IDH1KD tx: inactive; uPA surface inh: inactive

Results for COc1ccc(CN2CCN(Cc3cccn3-c3ncccn3)CC2CCO)c(C)c1C (configuration not stated) ?
HT1080NT lethal: inconclusive; IL-1B inflam inh: inactive; TDP1 cell noCPT: 9.2µM; TDP1 cell CPT: inconclusive; HT1080 IDH1KD tx: inconclusive; uPA surface inh: inactive

What do the screens show for `CCN(C(=O)c1cc2c(=O)[nH]c3ccc(C)cc3c2s1)c1ccccc1F`?
HT1080NT lethal: inactive; IL-1B inflam inh: inactive; TDP1 cell noCPT: inconclusive; TDP1 cell CPT: 13µM; HT1080 IDH1KD tx: inactive; uPA surface inh: inactive

Results for Cc1ccc([C@@H]2C[C@H]3[C@@H](CN2S(=O)(=O)c2ccc(C)cc2)C(=O)C[C@@H](c2ccc(Cl)cc2)N3S(=O)(=O)c2ccccc2C)cc1 ?
HT1080NT lethal: inactive; IL-1B inflam inh: inactive; TDP1 cell noCPT: inactive; TDP1 cell CPT: inactive; HT1080 IDH1KD tx: inactive

How did COc1ccc(C(=O)NNC(=O)CSc2nnc(COc3ccccc3OC)n2C)cc1 do in these assays?
HT1080NT lethal: inactive; IL-1B inflam inh: inactive; TDP1 cell noCPT: inactive; TDP1 cell CPT: inactive; HT1080 IDH1KD tx: inactive; uPA surface inh: inactive

Results for Cc1cccnc1Nc1nc(-c2ccccc2)cs1 ?
HT1080NT lethal: inactive; IL-1B inflam inh: inactive; TDP1 cell noCPT: inactive; TDP1 cell CPT: inconclusive; HT1080 IDH1KD tx: inactive; uPA surface inh: inactive

How did COc1ccc(-c2cc(C(=O)Nc3cc(C)nn3-c3ccccc3)no2)cc1OC do in these assays?
HT1080NT lethal: inactive; IL-1B inflam inh: inactive; TDP1 cell noCPT: inactive; TDP1 cell CPT: inactive; HT1080 IDH1KD tx: inactive; uPA surface inh: inactive

What do the screens show for `CC(C)OC(=O)c1cc(C(=O)OC(C)C)cc([N+](=O)[O-])c1`?
TDP1 cell noCPT: inactive; TDP1 cell CPT: inactive

How did COc1cc(/C=N/NC(=O)Cn2nnc3ccccc32)ccc1O do in these assays?
HT1080NT lethal: inactive; IL-1B inflam inh: inactive; TDP1 cell noCPT: inconclusive; TDP1 cell CPT: inactive; HT1080 IDH1KD tx: inactive; uPA surface inh: inactive

How did Cc1ccc2ncc3c(-c4ccc(F)cc4)nn(-c4cccc(F)c4)c3c2c1 do in these assays?
TDP1 cell noCPT: inactive; TDP1 cell CPT: inactive

How did COCCNC(=O)C1CCCN(C(=O)COCc2ccccc2)CC1 (configuration not stated) do in these assays?
HT1080NT lethal: inactive; IL-1B inflam inh: inactive; TDP1 cell noCPT: inactive; TDP1 cell CPT: inactive; HT1080 IDH1KD tx: inactive

What do the screens show for `N#C/C(=C\c1ccc(Cl)cc1)c1nc(-c2cc3ccccc3oc2=O)cs1`?
TDP1 cell noCPT: inactive; TDP1 cell CPT: inactive

What do the screens show for `Cc1cccc(NC(=O)CSc2nccn2Cc2ccc(F)cc2)c1C`?
TDP1 cell noCPT: inactive; TDP1 cell CPT: inactive
